The source of these data is PubChem BioAssay (NCATS).

Inconclusive results are not listed. Where a call stands in place of a potency, no number is given. Activity calls are given as the source filed them. The call rests on the fitted dose curve; in most records, active means well fitted inhibition curve with a large enough effect; inconclusive means small, poorly fitted or top-dose-only effect; inactive means no such curve, though single readings can be large or run the other way.
Potency means the concentration at half of the fitted maximal effect.

Thioredoxin reductase 1, cytoplasmic (Rattus norvegicus), sequence (O89049 whole entry, looked up): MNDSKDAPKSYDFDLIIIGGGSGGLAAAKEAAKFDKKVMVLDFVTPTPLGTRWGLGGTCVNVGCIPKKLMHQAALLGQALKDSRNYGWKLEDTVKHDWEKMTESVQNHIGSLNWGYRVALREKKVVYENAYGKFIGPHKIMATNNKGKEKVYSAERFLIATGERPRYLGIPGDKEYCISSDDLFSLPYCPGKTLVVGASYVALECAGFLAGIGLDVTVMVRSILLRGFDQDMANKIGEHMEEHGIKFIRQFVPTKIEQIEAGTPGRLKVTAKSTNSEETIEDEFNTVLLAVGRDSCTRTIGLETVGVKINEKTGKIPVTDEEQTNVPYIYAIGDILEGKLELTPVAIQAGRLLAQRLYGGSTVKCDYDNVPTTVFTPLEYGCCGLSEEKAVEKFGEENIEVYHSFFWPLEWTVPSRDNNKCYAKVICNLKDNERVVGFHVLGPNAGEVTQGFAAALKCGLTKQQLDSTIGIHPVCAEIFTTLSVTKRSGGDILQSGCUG

The test addresses Thioredoxin reductase 1, cytoplasmic (Rattus norvegicus) (UniProt O89049). Briefly: qHTS Assay for Inhibitors of Mammalian Selenoprotein Thioredoxin Reductase 1 (TrxR1) (AID 488773). Further: nearly all actives have a fitted effect of over 40% in size. Conditions: purified TrxR1 enzyme activity; Potency: inhibition; series mostly up to 57.1 µM. From the text: The selenoprotein thioredoxin reductase (TrxR; EC 1.8.1.9) is a FAD containing homodimeric pyridine nucleotide-disulfide oxidoreductase with many cellular roles. Together with NADPH and its prime substrate thioredoxin (Trx), the enzyme forms the core of the Trx system. The mammalian Trx system exerts a wide spectrum of functions including redox regulation, antioxidant defense, regulation of transcription factors as well as support of cell growth and replication. Many of these functions involve the reduction of Trx, which may subsequently reduce a number of different substrates including ribonucleotide reductase, peroxiredoxins or NFkB. Mammalian TrxR itself also has a broad substrate specificity, reducing both protein and non-protein substrates, including low molecular weight compounds such as dehydroascorbate, lipoic acid, ubiquinone, and juglone. In addition, several drugs in clinical use for anticancer treatment are indeed known to target TrxR1.
This BioAssay is a validation of an NADPH fluorescence-based, dual-purpose qHTS rTrxR1 assay designed to find potential inhibitors and substrates of rTrxR1. For this particular BioAssay, actives are potential inhibitors. See related BioAssay for substrate data deposition.
Assay protocol: 2 uL of reagents (buffer in column 4 as negative control and 90 nM rTrxR1 in columns 1-3 and 5-48) were dispensed into Greiner black solid-bottom 1,536-well assay plates, followed by 1 uL of NADPH (400 uM final concentration) to each well. The plates were centrifuged at 1000 rpm for 15 seconds and subsequently incubated for 5 min at room temperature (~22 deg C) to allow for rTrxR1 reduction. Compounds (23 nL) were then transferred via Kalypsys pin tool equipped with 1536-pin array (10 nL slotted pins, V&P Scientific, San Diego, CA). In addition, a duplicate 2-fold serial dilution of the control compounds auranofin, a known gold-based TrxR1 inhibitor, and juglone (5-hydroxy-1,4-naphthoquinone), a natural TrxR1 substrate, were pin-transferred to columns 2 and 3, respectively. After incubation for 15 min at room temperature (~22 deg C), 1 uL of selenite (400 uM final concentration) were dispensed to each well. The plate was immediately transferred to a ViewLux high-throughput CCD imager (PerkinElmer), wherein kinetic measurements of NADPH fluorescence (Ex 340 nm, Em 450 nm) were acquired (8 minute kinetic read, see Table 1). Read 1 was utilized to assess the capacity of a compound to serve as an rTrxR1 substrate, i.e. a decrease in NADPH fluorescence compared to the no-compound background is an indication of a substrate behavior for that particular compound. For inhibitory activity of a compound, delta values, computed as the difference in fluorescence intensity between the first and last reads of an 8-minute time kinetic window, were used. All reagents were diluted in an assay buffer consisting of 50 mM Tris-HCl, pH 7.5, 2 mM EDTA, and 0.01% Tween-20.
Throughout the screen, reagent bottle and all liquid lines were made light-tight to minimize reagent degradation. All screening operations were performed on a fully integrated robotic system (Kalypsys, San Diego, CA) containing one RX-130 and two RX-90 anthropomorphic robotic arms (Staubli, Duncan, SC). Library plates were screened starting from the lowest and proceeding to the highest concentration, and a 'double-pinning' step of the highest concentration was required to access higher concentrations of compounds. Vehicle-only plates, with DMSO being pin-transferred to the columns 5-48, were inserted uniformly at the beginning and the end of each library in order to monitor and record any shifts in the background, which can be affected by reagent dispensers or loss in enzyme activity over time. Screening data were corrected, normalized, and concentration-effect relationships were derived by using publicly-available curve fitting algorithms developed in-house (http://ncgc.nih.gov/pub/openhts).
On the technique in general: In qHTS, concentration-response curves come from the screen itself.
Consider `O=C(CCCCCN1CCN(c2ccccc2-c2ccccc2)CC1)NC1CCCc2ccccc21` (stereo not given), for which the Potency entry is “inactive”.

With `O=C(O)c1cc(=O)c2ccccc2[nH]1`, the Potency result is “inactive”.

As to `CN(C)C(N)=NCCC[C@H](N)C(=O)O`, the Potency result is “inactive”.

For `COc1ccccc1N1CCN(CCCCNS(=O)(=O)c2cccc3c(N(C)C)cccc23)CC1`, the Potency result is “inactive”.

Consider `Cc1ccccc1CNc1ncnc2c1ncn2C1OC(CO)C(O)C1O` (stereo not given), for which the Potency result is “inactive”.

With `NO`, the Potency entry was “inactive”.

For the molecule `CCCCCCCCCCCCCCCCCC(=O)OC(CC(=O)O)C[N+](C)(C)C` (stereo not given), the Potency entry was “inactive”.

On to `NCCCCCCCCCCN`, for which the Potency entry was “inactive”.

As to `CNC(=O)[C@H]1O[C@@H](n2cnc3c(NCc4cccc(I)c4)ncnc32)[C@H](O)[C@@H]1O`, the Potency result is “inactive”.

With `CC(=O)N[C@H](C(=O)O)C(C)(C)SN=O`, the Potency result is “inactive”.

Turning to `OC[C@H]1O[C@@H](n2cnc3c(NC4CCCC4)ncnc32)[C@H](O)[C@@H]1O`, the Potency entry is “inactive”.

Regarding `COC1=C(OC)C(=O)c2ccccc2C1=O`, the Potency entry is “inactive”.

With `COc1ccc(/C=C/C(=O)Nc2ccccc2C(=O)O)cc1OC`, the Potency entry was “inactive”.

As to `CCCCCCCCCCCCCCCCCCNC(=O)OCC(COP(=O)([O-])OCC[n+]1ccsc1)OC` (stereo not given), the Potency entry is “inactive”.

As for `NC(=S)c1ccc[n+]([C@@H]2O[C@@H](COP(=O)([O-])OP(=O)(O)OC[C@H]3O[C@@H](n4cnc5c(N)ncnc54)[C@H](OP(=O)(O)O)[C@@H]3O)C(O)C2O)c1` (stereo not given in full), the Potency result was “inactive”.

In the case of `NC(=S)NCCC[C@H](N)C(=O)O`, the Potency entry was “inactive”.

With `NCC1OC(O[C@H]2[C@H](O)[C@@H](OC3C(O)C(N)CC(N)C3OC3OC(CO)C(O)C(O)C3N)O[C@@H]2CO)C(N)C(O)C1O` (stereo not given in full), the Potency entry is “inactive”.

For `Cc1ccc(C(=O)O[C@H](C(=O)O)[C@@H](OC(=O)c2ccc(C)cc2)C(=O)O)cc1` (tested in a mixture with another compound), the Potency entry was “inactive”.

Consider `CN1CC(=O)N/C1=N/C(=O)Nc1cccc(Cl)c1`, for which the Potency result is “inactive”.

Turning to `CCc1c(C(=O)NCCc2ccc(N3CCCCC3)cc2)[nH]c2ccc(Cl)cc12`, the Potency result was “inactive”.

Consider `Cc1nc2sccn2c(=O)c1CCN1CCC(=C(c2ccccc2)c2ccc(F)cc2)CC1`, for which the Potency result is “inactive”.

With `CCCCC#Cc1nc(NC)c2ncn([C@@H]3O[C@H](CO)[C@@H](O)[C@H]3O)c2n1`, the Potency entry was “inactive”.

For `CC[C@@H](C)[C@H]1O[C@]2(CC[C@H]1C)C[C@@H]1C[C@@H](CC=C(C)[C@@H](O[C@H]3C[C@H](OC)[C@@H](O[C@H]4C[C@H](OC)[C@@H](O)[C@H](C)O4)[C@H](C)O3)[C@@H](C)C=CC=C3CO[C@@H]4[C@H](O)C(C)=C[C@@H](C(=O)O1)[C@]34O)O2`, the Potency result is “inactive”.

As to `O=C1O/C(=C/Br)CCC1c1cccc2ccccc12` (stereo not given), the Potency is 2.67 µM (active).

Take `COc1cc2c(CCNC(C)=O)c[nH]c2cc1Cl`: the Potency entry is “inactive”.

`CC1(C)CCC=[N+]1[O-]`: the Potency entry was “inactive”.

As to `O=C(O)CNC(=O)C(CS)Cc1ccccc1` (stereo not given), the Potency entry is “inactive”.

Turning to `CCN(CC)c1ncnc2c1ncn2[C@@H]1O[C@H](COP(=O)(O)OP(=O)(O)C(Br)(Br)P(=O)(O)O)[C@@H](O)[C@H]1O`, the Potency entry is “inactive”.

Regarding `Nc1nc(Nc2ccccc2)nc2c1ncn2[C@@H]1O[C@H](CO)[C@@H](O)[C@H]1O`, the Potency entry was “inactive”.

Turning to `O=C(O)[C@@H]1C[C@H](C(=O)O)N1`, the Potency result was “inactive”.

In the case of `Nc1ncnc2c1ncn2[C@@H]1O[C@H](COP(=O)(O)CP(=O)(O)OP(=O)(O)O)[C@@H](O)[C@H]1O`, the Potency entry was “inactive”.

Turning to `Cc1cc(NC2CCCCC2)nc(-n2nc(C)cc2C)n1`, the Potency result is “inactive”.

As for `O=C1/C(=C/c2ccsc2)CC/C1=C\c1cccs1`, the Potency result is “inactive”.

For `C[N+]1(C)C2CC(OC(=O)[C@H](CO)c3ccccc3)CC1C1OC12` (stereo not given in full), the Potency result was “inactive”.

As to `CNc1ncnc2c1ncn2[C@@H]1O[C@H](CO)[C@@H](O)[C@H]1O`, the Potency entry is “inactive”.

As to `Cn1c(=O)c2[nH]c(-c3ccccc3)nc2n(C)c1=O`, the Potency entry was “inactive”.

Regarding `COc1cc(OC)c(/C=C2/C(=O)Nc3ccccc32)c(OC)c1`, the Potency entry was “inactive”.

For `CN1CCc2cc(O)c(O)cc2C(c2ccccc2)C1` (stereo not given), the Potency result was “inactive”.

Take `CN1CCc2cc(NC(=O)Nc3cccnc3)ccc21`: the Potency entry was “inactive”.

Regarding `N#C/C(=C\c1ccc(O)c(O)c1)C(=O)NCCCc1ccccc1`, the Potency result was “inactive”.
